# From PubChem BioAssay (EPA / NIEHS)
# Active and inactive are the calls of the source. Rule for the calls: active = hit-call score of the fitted dose curve at least 0.9, where 1 is the maximum; inactive = score below 0.9.
# What was measured:
# [1] = read-out: Interleukin-1 alpha (IL1a), IL1A (gene 3552); experiment: BSK_KF3CT_IL1a: BioMAP Diversity Plus: KF3CT Assay for Interleukin-1 alpha (IL1a) Biomarker Activity (AID 2283070); conditions: primary human keratinocytes with fibroblasts; actives raise or lower the signal
# Outline: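 Primary human keratinocyte plus foreskin fibroblast co-culture, dosed and measured at 24 h in 96-well plates. IL-1a level quantified by ELISA; bidirectional fit relative to DMSO.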
# [2] = read-out: TIMP metallopeptidase inhibitor 2 (TIMP2), TIMP2 (gene 7077); experiment: BSK_KF3CT_TIMP2: BioMAP Diversity Plus: KF3CT Assay for TIMP metallopeptidase inhibitor 2 (TIMP2) Biomarker Activity (AID 2283071); conditions: primary human keratinocytes with fibroblasts; actives raise or lower the signal
# Outline: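 Cells: human keratinocytes co-cultured with foreskin fibroblasts. Treat with chemical, 24 h. Measure TIMP-2 by ELISA; fit curves bidirectionally vs DMSO baseline.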
# [3] = read-out: Transforming growth factor beta 1 (TGFb1), TGFB1 (gene 7040); experiment: BSK_KF3CT_TGFb1: BioMAP Diversity Plus: KF3CT Assay for Transforming growth factor beta 1 (TGFb1) Biomarker Activity (AID 2283072); conditions: primary human keratinocytes with fibroblasts; actives raise or lower the signal
# Outline: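 Primary human skin cells (keratinocytes, foreskin fibroblasts) were co-cultured, exposed to test chemical and sampled at 24 h. TGF-b1 levels were measured by ELISA and fitted bidirectionally relative to DMSO.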
# [4] = read-out: C-C motif chemokine 2 (Homo sapiens) (UniProt P13500); experiment: BSK_KF3CT_MCP1: BioMAP Diversity Plus: KF3CT Assay for Monocyte Chemoattractant Protein 1 (MCP1/CCL2) Biomarker Activity (AID 2283073); conditions: primary human keratinocytes with fibroblasts; actives raise or lower the signal
# Outline: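 Human keratinocyte plus foreskin fibroblast primary co-culture exposed to chemical for 24 h. MCP-1 levels measured by ELISA. Bidirectional curve fitting relative to DMSO negative control as baseline.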
# [5] = read-out: Matrix Metallopeptidase 9 (MMP9), MMP9 (gene 4318); experiment: BSK_KF3CT_MMP9: BioMAP Diversity Plus: KF3CT Assay for Matrix Metallopeptidase 9 (MMP9) Biomarker Activity (AID 2283074); conditions: primary human keratinocytes with fibroblasts; actives raise or lower the signal;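 for AC50: MMP9 protein level quantified by ELISA in the co-culture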
# Outline: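 Human keratinocyte and foreskin fibroblast co-culture exposed to chemicals for 24 h; MMP9 biomarker measured by ELISA, bidirectional fitting relative to DMSO; cytotoxicity tracked by SRB total protein staining in parallel cultures.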
# [6] = read-out: urokinase plasminogen activator (uPA), PLAU (gene 5328); experiment: BSK_KF3CT_uPA: BioMAP Diversity Plus: KF3CT Assay for urokinase plasminogen activator (uPA) Biomarker Activity (AID 2283075); conditions: primary human keratinocytes with fibroblasts; actives raise or lower the signal
# Outline: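 Primary human keratinocyte/foreskin fibroblast co-culture exposed to chemical; uPA measured by ELISA at 24 h. Bidirectional fit versus DMSO, with parallel SRB total-protein staining for cytotoxicity.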
# [7] = read-out: CD40, CD40 (gene 958); experiment: BSK_LPS_CD40: BioMAP Diversity Plus: LPS Assay for CD40 Biomarker Activity (AID 2283076); conditions: primary human HUVEC with PBMC; actives raise or lower the signal
# Outline: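 Primary human umbilical vein endothelial cells co-cultured with peripheral blood mononuclear cells, LPS-stimulated, were dosed with chemical and read 24 h later. CD40 levels were measured by ELISA and fitted bidirectionally against DMSO as negative control and baseline.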
# [8] = read-out: E-selectin (Homo sapiens) (UniProt P16581); experiment: BSK_LPS_Eselectin: BioMAP Diversity Plus: LPS Assay for Eselectin Biomarker Activity (AID 2283077); conditions: primary human HUVEC with PBMC; actives raise or lower the signal
# Outline: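 Human umbilical vein endothelial cells co-cultured with peripheral blood mononuclear cells under LPS stimulation; E-selectin measured by ELISA 24 h after chemical dosing. Activity fitted bidirectionally against DMSO as negative control and baseline.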
# [9] = read-out: Interleukin-8 (IL8), CXCL8 (gene 3576); experiment: BSK_LPS_IL8: BioMAP Diversity Plus: LPS Assay for Interleukin-8 (IL8) Biomarker Activity (AID 2283078); conditions: primary human HUVEC with PBMC; actives raise or lower the signal
# Outline: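 Human umbilical vein endothelial cells co-cultured with PBMC were stimulated with LPS; IL-8 levels were measured by ELISA 24 h after chemical dosing. Activity was fitted bidirectionally against DMSO as negative control and baseline.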
# [10] = BSK_LPS_SRB: Viability Assessment in the BioMAP Diversity Plus: LPS Assay (AID 2283079); conditions: primary human HUVEC with PBMC;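 note: total protein by sulforhodamine B absorbance as a cytotoxicity measure; measured one day after compound addition; fitted in both directions against DMSO so loss or gain of signal counts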
# Outline: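 Human umbilical vein endothelial cells co-cultured with PBMC (LPS system) were dosed for 24 h. Total protein was stained with 0.1% sulforhodamine B after 10% TCA fixation, read at 560 nm, and fitted bidirectionally against DMSO baseline.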
# E-selectin (Homo sapiens), sequence (P16581 whole entry, looked up): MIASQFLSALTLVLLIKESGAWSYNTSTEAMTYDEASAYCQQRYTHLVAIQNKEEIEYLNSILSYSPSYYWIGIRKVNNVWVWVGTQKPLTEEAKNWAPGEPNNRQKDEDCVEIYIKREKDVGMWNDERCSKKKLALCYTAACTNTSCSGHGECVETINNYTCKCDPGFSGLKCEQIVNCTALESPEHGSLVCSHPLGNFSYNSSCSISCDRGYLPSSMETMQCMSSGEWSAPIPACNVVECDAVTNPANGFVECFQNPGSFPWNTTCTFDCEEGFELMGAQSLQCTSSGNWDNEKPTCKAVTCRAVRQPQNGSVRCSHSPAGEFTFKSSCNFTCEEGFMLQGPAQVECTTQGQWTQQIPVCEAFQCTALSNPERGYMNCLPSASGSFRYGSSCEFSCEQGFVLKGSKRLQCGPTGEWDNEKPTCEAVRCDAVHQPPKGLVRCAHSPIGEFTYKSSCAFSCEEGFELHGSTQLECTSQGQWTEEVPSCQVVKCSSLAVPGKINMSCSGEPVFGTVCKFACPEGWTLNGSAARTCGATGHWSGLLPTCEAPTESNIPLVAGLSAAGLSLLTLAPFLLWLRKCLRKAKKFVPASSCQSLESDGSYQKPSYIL
SMILES,outcome [1],outcome [2],outcome [3],outcome [4],outcome [5],outcome [6],outcome [7],outcome [8],outcome [9],outcome [10],AC50 [7],AC50 [1],AC50 [2],AC50 [3],AC50 [4],AC50 [5],AC50 [6],AC50 [9]
O=[N+]([O-])C(CO)(CO)CO,inactive,inactive,inactive,inactive,inactive,inactive,inactive,inactive,inactive,inactive,–,–,–,–,–,–,–,–
CCCc1cc(=O)[nH]c(=S)[nH]1,inactive,inactive,inactive,inactive,inactive,inactive,inactive,inactive,inactive,inactive,–,–,–,–,–,–,–,–
COC(=O)c1ccc(O)cc1,inactive,inactive,inactive,inactive,inactive,inactive,inactive,inactive,inactive,inactive,–,–,–,–,–,–,–,–
O=c1[nH]cc(F)c(=O)[nH]1,inactive,inactive,inactive,inactive,inactive,inactive,–,inactive,inactive,inactive,20.4 µM (active),–,–,–,–,–,–,–
Cc1ccc(C)c(C)c1,inactive,inactive,inactive,inactive,inactive,inactive,inactive,inactive,inactive,inactive,–,–,–,–,–,–,–,–
NC(=O)Cn1c(=O)cc(CCN2CCN(c3nccc4sccc34)CC2)c2ccc(F)cc21,inactive,inactive,inactive,inactive,inactive,inactive,inactive,inactive,inactive,inactive,–,–,–,–,–,–,–,–
C=CCOC(=O)c1ccccc1C(=O)OCC=C,inactive,inactive,inactive,inactive,inactive,inactive,–,inactive,inactive,–,–,–,–,–,–,–,–,–
O=C(OCCCCCOC(=O)c1ccccc1)c1ccccc1,inactive,inactive,inactive,inactive,inactive,inactive,inactive,inactive,inactive,inactive,–,–,–,–,–,–,–,–
COc1cc(C=O)ccc1O,inactive,inactive,inactive,inactive,inactive,inactive,inactive,inactive,inactive,inactive,–,–,–,–,–,–,–,–
O=c1c(O)c(-c2ccc(O)c(O)c2)oc2cc(O)cc(O)c12,–,–,–,–,–,–,–,inactive,–,–,–,7.22 µM (active),20 µM (active),20 µM (active),24.2 µM (active),20 µM (active),12.7 µM (active),20 µM (active)
Cc1c(C(=O)O)c(O)cc2c1C(=O)c1c(O)c([C@@H]3O[C@H](CO)[C@@H](O)[C@H](O)[C@H]3O)c(O)c(O)c1C2=O,inactive,inactive,inactive,inactive,inactive,inactive,–,inactive,inactive,–,–,–,–,–,–,–,–,–
COc1ccc(S(=O)(=O)N2C(=O)[C@@](c3ccccc3OC)(N3C[C@H](O)C[C@H]3C(=O)N(C)C)c3cc(Cl)ccc32)c(OC)c1,inactive,inactive,inactive,inactive,inactive,inactive,–,inactive,–,–,–,–,–,–,–,–,–,7.03 µM (active)
NCC1(Cc2noc(=O)[nH]2)CCCCC1,inactive,inactive,inactive,inactive,inactive,inactive,inactive,inactive,inactive,inactive,–,–,–,–,–,–,–,–
CNCc1cc(F)ccc1Oc1ccc(Cl)c(Cl)c1,inactive,inactive,inactive,inactive,inactive,–,–,inactive,–,–,–,–,–,–,–,–,30.5 µM (active),15.7 µM (active)
Oc1ccc2ccccc2c1N=Nc1ccccc1,inactive,–,–,inactive,–,inactive,–,inactive,inactive,–,–,–,3.97 µM (active),6.33 µM (active),–,3.97 µM (active),–,–
CCCCCCCC=O,inactive,inactive,inactive,inactive,inactive,inactive,–,inactive,inactive,–,–,–,–,–,–,–,–,–
CCCCCCCCCCCC(=O)OC,inactive,inactive,inactive,inactive,inactive,inactive,inactive,inactive,inactive,inactive,–,–,–,–,–,–,–,–
CCCCc1ccc2c(n1)[C@@H](c1ccc(OC)cc1C[C@H](C)C(=O)O)[C@H](C(=O)O)[C@H]2c1ccc2c(c1)OCO2,inactive,inactive,inactive,inactive,inactive,inactive,inactive,inactive,inactive,inactive,–,–,–,–,–,–,–,–
CCCCCCCCCCCCCO,–,–,–,–,–,–,–,inactive,–,–,–,35.2 µM (active),34.1 µM (active),32.1 µM (active),26.1 µM (active),31.2 µM (active),37.6 µM (active),34.2 µM (active)
Oc1ccc2c(c1)OC[C@@H](N1CCC(O)(c3ccc(F)cc3)CC1)[C@H]2O,inactive,inactive,inactive,inactive,inactive,inactive,inactive,inactive,inactive,inactive,–,–,–,–,–,–,–,–
CCCCCCCCCCO,inactive,inactive,inactive,inactive,inactive,inactive,–,inactive,inactive,–,–,–,–,–,–,–,–,–
CCOc1ccc2c(c1)C(C)=CC(C)(C)N2,inactive,inactive,inactive,inactive,inactive,inactive,inactive,inactive,inactive,inactive,–,–,–,–,–,–,–,–
